This note sets out measurements from PubChem BioAssay (NCI).

Each structure is given as a SMILES string. Compounds without any hit were thinned out: in the full panel of roughly 83,000, 20% have a hit.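 The test compound was applied at a single concentration to cells in 96-well plates for 48 hours, and percent growth was recorded.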 Values without a mark were called inactive. Active and inactive are the calls of the source. The calls were made as follows: active = growth percent below 10; inactive = the rest.

For this assay, the system named is HL-60(TB) leukemia. The assay is described as follows: NCI-60 one-dose screen, 48 h (100 = growth as untreated, 0 = no growth, -100 = all killed). The conditions noted are these: 10 µM unless noted.
In the case of `O=C(CN1CCN(c2cc(=O)n(-c3ccccc3)c3ccccc23)CC1)Nc1ccc(F)cc1`, the growth is 47.7%.

Take `C#C[C@]1(O)CC[C@H]2[C@@H]3CC=C4c5sc(Nc6ccc(OC)nc6)nc5CC[C@]4(C)[C@H]3CC[C@@]21C`: the growth was 10.1%.

As for `Cc1[nH]c(C(=O)Nc2ccccc2OCc2cccc(C(=O)NCCN)c2)cc1Cl`, the growth is 89.6%.

`N#C/C(=N\Nc1ccc(F)cc1)C(=O)Nc1cc(-c2ccccc2)nn1-c1ccccc1`: the growth is 3.54% (active).

For `Cn1ccnc1C(=O)/C=C/c1ccc(NC(=O)Nc2ccccc2)cc1`, the growth was -16.5% (active).

As for `C[C@@H](Nc1c(C#N)cnc2ccc(-c3cnc(Cl)c(NS(C)(=O)=O)c3)cc12)c1ccccc1`, the growth was -28.4% (active).

Take `COc1cc(C(=O)c2cc(C(C)=O)c3c4ccccc4ccn23)cc(OC)c1OC`: the growth is 32.9%.

For the compound `COc1ccc(/C=N/NC(=O)c2c(N)nn(C)c2Nc2ccccc2)cc1`, the growth was 15.5%.

As for `O=C(/C=C/Nc1ccc(S(=O)(=O)Nc2ncccn2)cc1)c1ccc(N=Cc2c(O)[nH]c3ccccc23)cc1`, the growth is 99.6%.

As to `CCCCCCNC(=O)Oc1ccc(/C(=C(/C)c2ccc(OC)cc2)c2ccc(OCCN3CCCCCC3)cc2)cc1`, the growth was -0.81% (active).

Take `COc1ccc([C@@H]2C(=O)N(c3cc(OC)c(OC)c(OC)c3)[C@H]2c2ccc(OC)c(O)c2)cc1`: the growth is 2.64% (active).

Turning to `COc1cc(OC)cc(C(=O)Nc2cccc(C#Cc3cccc4[nH]nc(N)c34)c2)c1`, the growth is 1.62% (active).

Regarding `CCCCCC[n+]1ccc(SCC(=O)n2ccc3ccccc32)c2ccccc21`, the growth is 74.8%.

For the compound `COc1ccc2c(c1)c(/C=N/Nc1ccnc3cc(Cl)ccc13)cn2C`, the growth was -52.2% (active).

On to `COc1ccc([C@H]2c3[nH]c4ccccc4c3C[C@H]3C(=O)N(C4CCN(Cc5c(Cl)cccc5Cl)CC4)CC(=O)N23)c(OC)c1`, for which the growth was 97%.

Consider `CNC(=O)c1c(NC(=O)c2ccc(F)cc2F)sc2c1CCC(=O)C2`, for which the growth was -12.6% (active).

Regarding `O=S(=O)(NCCCNc1nccc(-c2[nH]c(-c3ccccc3)nc2-c2ccc(Cl)c(O)c2)n1)c1cccc(F)c1`, the growth is 35.6%.

Consider `Cc1nn(-c2ccc(Cl)cc2)c(C)c1N=Nc1ccc2oc(=O)ccc2c1`, for which the growth is 93.5%.

For `O=C(CSc1nc2ccccc2c(=O)n1CCc1ccccc1)Nc1ccc(S(=O)(=O)Nc2ccc(Cl)nn2)cc1`, the growth was 132%.

As for `O=C(N/N=C/c1cc2ccccc2nc1Cl)c1cc(-c2nc3ccccc3[nH]2)nc2ccccc12`, the growth was 92%.

In the case of `CCOC(=O)c1c(Nc2ccccc2)nn2c(-c3ccco3)c(C#N)cnc12`, the growth is 110%.

With `CC1=N[C@@H]2CN(C(=O)OC(C)(C)C)C[C@@H]2n2c1cc1ccccc1c2=O`, the growth was 99.9%.

With `O=C(/C=C/C=C/c1csc(Br)n1)NO`, the growth is 58.4%.

As to `CCCN1C=C/C(=C\C(=O)n2ccc3ccccc32)c2ccccc21`, the growth was 87.4%.

For the compound `CC1=CC(=O)C2=C(C)CC(OC(=O)CCc3ccccc3)[C@@H]3[C@H](OC(=O)[C@@H]3C)[C@@H]12` (stereo partly specified), the growth is 87.9%.

Consider `CN(C)c1ccc(/C=N/Nc2nc(N/N=C/c3ccc(N(C)C)cc3)nc(N3CCCCC3)n2)cc1`, for which the growth was -38% (active).

`CC(C)(C)c1ccc(C(=O)Nc2sc3c(c2C(N)=O)CCC(O)C3)cc1` (stereo unspecified): the growth is 37.2%.

Take `Oc1ccccc1-c1nnc(SCc2ccc(O)c3ncccc23)n1-c1ccccc1`: the growth is 4.52% (active).

Consider `O=C(Nc1cc(C(F)(F)F)cc(C(F)(F)F)c1)Nc1ccc2oc(=O)ccc2c1`, for which the growth was -24.3% (active).

With `O=C(CN1CCN(c2cc(=O)n(-c3ccccc3)c3ccccc23)CC1)Nc1ccc([N+](=O)[O-])cc1`, the growth was 85%.

On to `Oc1cccc2ccc(-c3nnc(SCc4ccc(O)c5ncccc45)o3)nc12`, for which the growth was 13.7%.

Regarding `CCC(CC)N1C(=O)/C(=c2\sc3n(c2=O)C2C(NN=3)N(CC)C(=O)N2CC)c2ccccc21` (stereo unspecified), the growth was -17.8% (active).

As to `CCN1C(=O)N(CC)C2SC(N/N=C/c3ccccc3)=NC21` (stereo unspecified), the growth is 4% (active).

As for `CCOc1c(C#N)c(Nc2ccc(S(N)(=O)=O)cc2)c(C#N)c2nnc(C)n12`, the growth is 114%.

Take `CCN1CCN(c2ccc(NC(=O)Nc3ccc4c(ccn4-c4ccnc(C(=O)NC)c4)c3)cc2C(F)(F)F)CC1`: the growth was 96.6%.

On to `C=C=COc1cccc(/C(N)=N/C(N)=N/c2nc3ccccc3s2)c1`, for which the growth was 97.8%.
